Cardio protect = protects H9c2 cardiomyocytes from peroxide injury. H2O2 injury protection, ATPLite, 2 h. protection from H2O2 cell death, % at 20 µM. 0.63% of 360,000 active;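 active means compounds giving at least 50% protection of heart cells from peroxide-induced death in the single-dose screen, raw or plate-pattern-corrected value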;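 further: 0% = DMSO wells with peroxide and 100% = DMSO wells without peroxide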
CRFBP-R2 agonist = agonists of human CRF-binding protein/CRF-R2 receptor complex | HEK293 CRF-R2/CRF-BP, calcium dye fluorescence (FLIPR); percent of saturating CRF peptide response | activation, % at 13.2 µM | 0.46% of 350,000 active;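 active means activation of at least 50%, plus an integration ratio under a set limit after plate pattern correction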;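 further: plate controls were neutral control wells without compound for no effect and CRF at EC100 for full effect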
CRFR2-BP antag = CRF-BP/CRF-R2 complex antagonism; HEK293 CRF-R2/CRF-BP, CRF-induced calcium fluorescence; inhibition, % at 11.8 µM; 0.59% of 350,000 active;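 active means inhibition of the ligand-induced calcium signal above about 50% at the single tested concentration, limit read from the data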
iPSC survival up = hiPSC single-cell survival enhancement. 0.044% of 360,000 active. ATPlite luminescence; 100% = ROCK inhibitor wells, 0% = DMSO. survival enhancement, % at 20 µM; in the data active means survival enhancement above about 18%;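 further: cells exposed to compounds for 16 hours before the ATP read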
SKN-1 block = C. elegans SKN-1 inhibition. C. elegans VP596 Pgst-4::GFP/RFP ratio, acrylamide-induced, 24 h. inhibition, % at 21.8 µM. 0.49% of 360,000 active;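 active means interference check ratio from 0.5 to 1.5 plus GFP to RFP signal ratio inhibition reaching or exceeding a fixed threshold, cut at about 30% in these data, passing the limit was not always enough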
H9c2 TAG inh = triacylglycerol accumulation inhibition; H9c2 cells, Nile Red lipid (TAG) fluorescence; cells loaded with 200 µM oleic acid; inhibition, % at 12.5 µM; 0.66% of 230,000 active; AID 651582;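 active means pattern-corrected inhibition of lipid staining of at least 50% with the nuclear-stain viability signal not falling by more than 50%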;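 further: 0% = DMSO wells and 100% = triacsin C control wells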
Active calls of the source: *; · = no result given; ! = not active in a repeat. In the library only some 2.5% were active in any assay of this set; here they are far more common.

SMILES	Cardio protect	CRFBP-R2 agonist	CRFR2-BP antag	iPSC survival up	SKN-1 block	H9c2 TAG inh
CC1(C(=O)Nc2ccc(Cl)c(C(F)(F)F)c2)Cc2c(-c3ccc4c(c3)OCO4)ccnc2O1 (stereo unspecified)	-4	·	·	1	3	-4
O=[N+]([O-])c1ccc(Cc2ccccn2)c([N+](=O)[O-])c1	-7	-1	-6	1	1	2
Cn1c(CCNC(=O)c2ccco2)nc2cc(NC(=O)c3ccco3)ccc21	1	0	108*	-1	-2	8
O=C1Nc2ccccc2C(O)(C(=O)NCc2ccco2)N1c1ccc(Cl)c(Cl)c1 (stereo unspecified)	6	1	1	1	42*	-18
Cc1nc2ccc(S(=O)(=O)CCC(=O)NCCc3ccccc3)cc2s1	-8	·	·	-1	-10	·
CCn1cc(C(=O)Nc2cccc(NC(C)=O)c2)c2cc(OC)c(OC)cc2c1=O	55*	1	-42	3	-8	7
CCOC(=O)c1ccc2nc(NC(=O)c3ccco3)sc2c1	-14	0	13	-2	20	-35
CCC(CC)C1=NN2C(=N)/C(=C\c3cc(C)n(-c4cccc(C)c4)c3C)C(=O)N=C2S1	-14	87*	-64	-1	3	·
Cc1ccc(C)c(N2CCN(C(=O)c3cc4ccccn4n3)CC2)c1	1	119*	-84	3	-34	-11
Cc1sc(NC(=O)c2ccco2)c(C(c2cccnc2)N2CCCC2)c1C (stereo unspecified)	8	4	-74	-1	30*	·
COC(=O)[C@H](CO)NS(=O)(=O)c1ccc(C)cc1	1	-2	14	2	21	0
O=C(C(=Cc1ccccc1)CN1CCCCC1)c1ccccc1	-14	-2	-34	0	13	82
CCOc1ccc2nc(NC(=O)c3ccc(S(=O)(=O)N4CCOCC4)cc3)sc2c1	-2	-4	-13	-2	35*	8
COc1cccc(-c2cnc(C(O)c3ccc(OC)c(F)c3)[nH]2)c1 (stereo unspecified)	-2	·	·	-2	-8	-15
CCN(CC)c1ccc(/C=C(\C#N)C(=O)c2ccc(Br)cc2)cc1	-12	301*	-329	4	60	1
CCNc1nc(SC(C)C(=O)Nc2ccccc2)nc(N2CCOCC2)n1 (stereo unspecified)	-2	-1	0	-2	10	31
N#C/C(=C\c1ccc(O)c(O)c1)C(=O)Nc1cccc2ncccc12	55*	22	-34	-1	0	·
CCN(CC(=O)NC(C)C)Cc1nc2sc3c(c2c(=O)[nH]1)CCC3	64*	-1	-5	-2	20	4
Cn1cccc1/C=C1\SC(=S)N(NC(=O)c2ccc(F)cc2)C1=O	0	5	-7	0	22	-10
O=C(O)CNC(=O)c1nc(-c2ccccc2)n(-c2ccccc2)n1	11	-1	-2	0	13	·
CCc1nc(N=Nc2c(O)[nH]c3ccccc23)c2c3c(sc2n1)CCC3	69*	8	5	3	14	·
C=C1C(=O)C23C(O)C1CCC2C12COC3(O)C(O)C1C(C)(C)CCC2O (stereo unspecified)	-13	·	·	-1	-5	·
N#C/C(=C/c1ccc(O)c(O)c1)C(=O)NCc1ccc(Cl)cc1	65*	6	-30	0	0	·
O=C1CSC(=S)N1Nc1ccccc1	0	0	-8	-1	36*	-10
COc1ccc(Nc2ccccc2)c(C)c1	-2	0	50*	-2	-8	·
SMILES	Cardio protect	CRFBP-R2 agonist	CRFR2-BP antag	iPSC survival up	SKN-1 block	H9c2 TAG inh
CSCCC(C(=O)NC1CCCC1)n1c(-c2ccccn2)nc2ccccc21 (stereo unspecified)	·	·	·	·	8	·
Cc1ccc2nc(-c3ccc(NC(=S)NC4CC(C)(C)NC(C)(C)C4)cc3)sc2c1	-15	0	-8	-3	84*	53*
Cc1c(C(=O)OCC2CCCO2)[nH]c2c1C(=O)CC(c1ccco1)C2 (stereo unspecified)	13	-1	14	2	1	56*
c1ccc(-c2nc(-n3ccnc3)nc(-n3ccnc3)n2)cc1	74*	1	-7	0	0	15
COc1ccc(-n2cccc2/C=C2\C(=N)N3N=C(c4ccco4)SC3=NC2=O)cc1	-6	-1	52*	3	19	·
CCOc1cc(C)ccc1OCc1nnc(SCC(=O)c2cccc([N+](=O)[O-])c2)n1C	10	-1	56*	-1	9	·
COc1ccc(CCNC(=O)COc2ccc(N(C)S(=O)(=O)c3ccc(C)cc3)cc2)cc1OC	-2	-2	103*	1	1	-17
Cn1c(=O)c2[nH]c(NN=Cc3ccc(Br)cc3)nc2n(C)c1=O	58*	4	-14	6	-2	21
Cc1ccc(NC(=O)COC(=O)c2ccco2)cc1S(=O)(=O)N1CCOCC1	2	1	8	0	-2	12
O=c1c(/C=C(\O)c2ccccc2)nc2ccccc2n1-c1ccccc1	3	156*	-80	-1	-2	15
Cc1ccoc1C(=O)NCCNc1ccc(Cl)cc1[N+](=O)[O-]	-2	-3	19	3	19	·
O=C(COC(=O)Cn1[nH]c(=O)c2ccccc2c1=O)NNC(=O)c1ccccc1	93*	4	-16	0	-1	-10
CNCC(=O)O	-7	-1	77*	-1	-12	-4
C[C@H](CO)N1C[C@H](C)[C@@H](CN(C)S(=O)(=O)c2cn(C)cn2)Oc2ccc(NC(=O)NC3CCCCC3)cc2C1=O	7	0	5	3	-6	12
O=C(NCCc1ccccc1)c1n[nH]c(=O)c2ccccc12	7	3	6	-1	12	15
Cc1ccc(Cn2c(C)c(C(=O)NCc3cccs3)sc2=O)cc1	-1	·	·	-2	-8	-5
O=C(CN1C(=O)CCS(=O)(=O)c2ccccc21)NCc1ccc2c(c1)OCO2	7	-2	0	-1	-14	-2
Cc1ccc(OCCN2CCN(c3nc(NCc4ccco4)c4ccccc4n3)CC2)cc1	-10	2	-20	24*	2	·
CCOC(=O)CSc1cc(C)c(C#N)c2nc3ccccc3n12	-20	7	-10	-4	25	-15
CCC(C)NS(=O)(=O)c1ccc(OCC(=O)NCc2ccccn2)cc1 (stereo unspecified)	0	14	51*	2	7	-18
COc1ccc(/C=N/NC(=O)c2ccccc2NC(=O)c2ccco2)c(OC)c1	4	-3	111*	-1	-7	0
